For three compounds, outcome and AC50 results are on record in PubChem BioAssay (EPA / NIEHS).

Results filed as inconclusive are left out. The source made the active and inactive calls. Rule for the calls, unless noted: active = hit-call score of the fitted dose curve at least 0.9, where 1 is the maximum; inconclusive = response in the unintended direction; inactive = score below 0.9.

The nature of test [1]: CEETOX_H295R_OHPREG_noMTC: CeeTox H295R High-throughput Steroidogenesis Assay for OH-Pregnenolone (OHPREG), maximum tolerated concentration (MTC) filtered results only (AID 2283912; active = hit-call score of the fitted dose curve at least 0.9, where 1 is the maximum; inactive = score below 0.9). The conditions noted are these: actives raise or lower the signal. An outline of the steps: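 H295R; 10 uM forskolin 48 h pre-stim; test cpd in DMSO (0.1% final) 48 h; media MTBE-extracted, HPLC-MS/MS for OH-pregnenolone; bidirectional fit vs DMSO; no MTC (MTT) filtering.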

The nature of test [2]: CEETOX_H295R_OHPROG_noMTC: CeeTox H295R High-throughput Steroidogenesis Assay for OH-Progesterone (OHPROG), maximum tolerated concentration (MTC) filtered results only (AID 2283914; active = hit-call score of the fitted dose curve at least 0.9, where 1 is the maximum; inactive = score below 0.9). The conditions noted are these: actives raise or lower the signal. An outline of the steps:
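Medium hormone measured by reverse-phase C18 HPLC with positive electrospray MS/MS after MTBE liquid-liquid extraction. Cells had 48 h forskolin (10 uM) prestimulation, then 48 h chemical dosing. Gain or loss of signal fitted relative to DMSO baseline.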

The nature of test [3]: CEETOX_H295R_ANDR_noMTC: CeeTox H295R High-throughput Steroidogenesis Assay for Androstenedione (ANDR), maximum tolerated concentration (MTC) filtered results only (AID 2283915; active = hit-call score of the fitted dose curve at least 0.9, where 1 is the maximum; inactive = score below 0.9). Conditions: actives raise or lower the signal. An outline of the steps:
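Androstenedione secreted into medium was measured by LC-MS/MS after MTBE extraction. Human adrenal H295R cells received 10 uM forskolin for 48 h before 48 h chemical exposure (0.1% DMSO). Gain or loss fitted against DMSO, including concentrations above the MTT-derived MTC.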

Test [4] can be described thus: CEETOX_H295R_PROG_noMTC: CeeTox H295R High-throughput Steroidogenesis Assay for Progesterone (PROG), maximum tolerated concentration (MTC) filtered results only (AID 2283920; active = hit-call score of the fitted dose curve at least 0.9, where 1 is the maximum; inactive = score below 0.9). The conditions noted are these: actives raise or lower the signal. An outline of the steps:
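Readout: medium progesterone by MTBE extraction, reverse-phase C18 HPLC, ESI-positive MS/MS. Human H295R cells, 10 uM forskolin pretreatment 48 h, chemical 48 h in 0.1% DMSO. Gain or loss fitted against DMSO baseline.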

Test [5] can be described thus: CEETOX_H295R_TESTO_noMTC: CeeTox H295R High-throughput Steroidogenesis Assay for Testosterone (TESTO), maximum tolerated concentration (MTC) filtered results only (AID 2283924; active = hit-call score of the fitted dose curve at least 0.9, where 1 is the maximum; inactive = score below 0.9). The conditions noted are these: actives raise or lower the signal. An outline of the steps:
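Medium testosterone, measured by HPLC-MS/MS after liquid-liquid extraction, was fitted in both directions relative to DMSO without MTC filtering. Adrenal H295R cells received 48 h chemical exposure (0.1% DMSO final) after 48 h forskolin (10 uM) prestimulation; viability by MTT.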

The target of test [6] is PGR (gene 5241) (UniProt P06401). Briefly: TOX21_PR_BLA_Followup_Agonist_ratio: Tox21 HEK293 Progesterone Receptor (PR) Agonism Beta-lactamase Follow-Up Assay, Ratio (AID 2283933). The method, boiled down: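 Ratio-based beta-lactamase reporter signal after 16 hr compound treatment of PR-UAS-bla HEK293T cells at 37C. Substrate loading lasted 2 hr at room temperature.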
Test [7] has the same target. The test is described as follows: TOX21_PR_BLA_Followup_Antagonist_ratio: Tox21 HEK293 Progesterone Receptor (PR) Antagonism Beta-lactamase Follow-Up Assay, Ratio (AID 2283934).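 Note: PR-UAS-bla HEK293T cells stimulated with 1 nM R5020 agonist for 16 hr.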 The method, boiled down:
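Measured in PR-UAS-bla HEK293T cells co-treated with compound and 1 nM promegestone for 16 hr; beta-lactamase ratio read after 2 h FRET substrate loading, with parallel CellTiter-Glo cytotoxicity.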

A short description of test [8]: TOX21_PR_BLA_Followup_Agonist_viability: Viability Assessment in the Tox21 HEK293 Progesterone Receptor (PR) Agonism Beta-lactamase Follow-Up Assay (AID 2283935).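 Note: signal loss means lower viability so actives are cytotoxic.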 An outline of the steps:
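Viability is read as CellTiter-Glo luminescence, where loss of signal indicates cytotoxicity. The cells are PR-UAS-bla HEK293T given compounds for 16 hr at 37C and 5% CO2, in the same wells used for the bla readout.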

Test [9] can be described thus: TOX21_PR_BLA_Followup_Antagonist_viability: Viability Assessment in the Tox21 HEK293 Progesterone Receptor (PR) Antagonism Beta-lactamase Follow-Up Assay (AID 2283936).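 Note: cells exposed to compound with R5020 agonist for 16 h; hits lower the luminescence signal meaning cytotoxicity.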 The method, then:
TOX21_PR_BLA_Followup is a secondary assay for specificity for the TOX21_PR_BLA_Agonist assay. To differentiate true PR agonists from cytotoxic substances, this follow up assay is multiplexed with a cell viability assay. The compounds were also tested for auto fluorescence that may interfere with the biological target readout resulting in potential false positives and/or negatives. To identify the compounds that stimulate PR signaling, a PR-UAS-bla GripTite cell line i.e. PR-UAS-bla HEK293T (Invitrogen, Carlsbad, CA, USA) containing a beta-lactamase reporter gene under the control of an UAS response element was used to screen Tox21 10K compound library. The cytotoxicity of the Tox21 compound library against the PR-bla cell line was tested in parallel by measuring the cell viability using CellTiter-Glo assay in the same wells. TOX21_PR_BLA_Followup_Antagonist_viability is a component of the TOX21_PR_BLA_Followup_Antagonist assay. This component measures cell viability using the CellTiter-Glo Luciferase-coupled ATP quantitation.TOX21_PR_BLA_Followup_Antagonist_viability used a type of viability reporter where loss-of-signal activity can be used to understand changes in the cell viability. Furthermore, this assay endpoint can be referred to as a secondary readout, because this assay has produced multiple assay endpoints where this one serves a viability function. […]

Sequence of PGR (gene 5241) (P06401 whole entry, looked up): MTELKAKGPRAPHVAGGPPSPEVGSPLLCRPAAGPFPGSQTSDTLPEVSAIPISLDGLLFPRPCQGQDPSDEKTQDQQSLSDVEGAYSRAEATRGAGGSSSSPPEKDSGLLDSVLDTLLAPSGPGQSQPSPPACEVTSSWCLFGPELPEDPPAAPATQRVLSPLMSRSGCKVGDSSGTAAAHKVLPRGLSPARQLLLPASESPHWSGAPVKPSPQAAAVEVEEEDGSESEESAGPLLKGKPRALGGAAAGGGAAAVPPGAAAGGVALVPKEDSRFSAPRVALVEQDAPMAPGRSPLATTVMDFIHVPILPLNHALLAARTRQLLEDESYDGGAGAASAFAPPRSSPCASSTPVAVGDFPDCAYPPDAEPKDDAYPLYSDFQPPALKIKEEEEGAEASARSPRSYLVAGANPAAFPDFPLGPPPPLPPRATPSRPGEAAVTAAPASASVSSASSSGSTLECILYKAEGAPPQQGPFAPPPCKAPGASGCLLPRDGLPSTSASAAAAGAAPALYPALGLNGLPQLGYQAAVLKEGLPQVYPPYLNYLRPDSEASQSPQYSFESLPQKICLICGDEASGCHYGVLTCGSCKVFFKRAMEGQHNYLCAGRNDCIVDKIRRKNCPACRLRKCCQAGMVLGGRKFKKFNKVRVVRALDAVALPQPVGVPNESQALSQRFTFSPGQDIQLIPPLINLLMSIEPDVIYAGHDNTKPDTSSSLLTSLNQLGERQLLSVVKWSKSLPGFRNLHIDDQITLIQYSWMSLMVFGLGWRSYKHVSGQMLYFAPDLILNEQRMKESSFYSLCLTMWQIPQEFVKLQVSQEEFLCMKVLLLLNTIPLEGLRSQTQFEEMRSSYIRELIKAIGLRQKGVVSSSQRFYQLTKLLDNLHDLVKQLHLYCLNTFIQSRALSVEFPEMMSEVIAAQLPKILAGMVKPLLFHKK

`CCCCOC(=O)c1ccccc1C(=O)O`: the outcome in test [1], in [2], in test [3], in test [4] and in [5] was inactive.

Regarding `CCC(=O)Nc1ccc(Cl)c(Cl)c1`, the outcome (with PGR (gene 5241) [6]; in the test with PGR (gene 5241) [7]; in [8]; in [9]) was inactive.

Regarding `CCOP(=S)(OCC)Oc1ccc([N+](=O)[O-])cc1`, in the test with PGR (gene 5241) [7], the AC50 is 3.78 µM (active). For the same compound, the compound was called inactive in [8] and in [9].

A word on the AC50: it is the concentration at which the activity in the assay is half-maximal.
